Most compounds without a hit are left out; they make up all but 2.3% or so of the library.
Tau fibril ThT – qHTS for Inhibitors of Tau Fibril Formation, Thioflavin T Binding. Potency, µM (highest dose often 57.4 µM), inactives show at the highest dose activity, negative = inhibition, most hits filed as inhibitors. hit rate 2.1% among 270,000. Microtubule-associated protein tau (Homo sapiens), P10636. recombinant tau K18 P301L, heparin-induced fibrillization, ThT fluorescence; also: potency is read from the fitted curve at half-maximal effect; nearly all actives have a fitted effect of over 55% in size
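In this qHTS, human K18 P301L tau is incubated with compound and heparin for 6 hr at 37 C, and Thioflavin T fluorescence then reports fibril load.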
Tau fluor counter – Counterscreen qHTS for Inhibitors of Tau Fibril Formation, Fluorescence Polarization | tau K18 P301L Alexa594 fluorescence, heparin fibrillization | Potency, µM (doses to about 57.7 µM), for inactives: at the highest dose activity change, negative = decrease | hit rate 0.93% among 280,000; also: potency is read from the fitted curve at half-maximal effect; nearly all actives have a fitted effect of over 55% in size
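Human tau K18 P301L (15 uM unlabeled, 0.24 uM Alexa 594-labeled) in 100 mM sodium acetate pH 7 with 20 uM heparin, 6 hr at 37 C. ThT 30 uM added, 1 hr ambient; Alexa 594 FP and total fluorescence read at 555/632 nm.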
Tau FP inhib – qHTS for Inhibitors of Tau Fibril Formation, Fluorescence Polarization. Microtubule-associated protein tau (Homo sapiens), P10636. K18 P301L tau heparin fibrillization, Alexa594 FP, 6 h. Potency, µM (series often up to 57.7 µM), for inactives: top-dose activity, negative = inhibition, actives largely listed as inhibitors. hit rate 0.39% among 280,000. AID 1468, 2008; also: potency is read from the fitted curve at half-maximal effect; nearly all actives have a fitted effect of over 55% in size
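Read-out: fluorescence polarization of Alexa 594-labeled tau (0.24 uM), 555 nm excitation, 632 nm emission. Mixtures held 15 uM unlabeled K18 P301L, compound and 20 uM heparin, pH 7 acetate buffer, incubated 6 hr at 37 C.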
USP1-UAF1 inh – Inhibitors of USP1/UAF1: Primary Screen | Ubiquitin carboxyl-terminal hydrolase 1 (Homo sapiens), O94782 | recombinant USP1/UAF1, Ub-Rhodamine cleavage fluorescence | Potency, µM (titrated, usually from 57.1 µM), for inactives: at the highest dose activity change, negative = inhibition, usual class: inhibitors | hit rate 0.23% among 390,000 | AID 743255, 2014; also: potency is read from the fitted curve at half-maximal effect; nearly all actives have a fitted effect of over 60% in size
Target sequence (O94782 whole entry, looked up): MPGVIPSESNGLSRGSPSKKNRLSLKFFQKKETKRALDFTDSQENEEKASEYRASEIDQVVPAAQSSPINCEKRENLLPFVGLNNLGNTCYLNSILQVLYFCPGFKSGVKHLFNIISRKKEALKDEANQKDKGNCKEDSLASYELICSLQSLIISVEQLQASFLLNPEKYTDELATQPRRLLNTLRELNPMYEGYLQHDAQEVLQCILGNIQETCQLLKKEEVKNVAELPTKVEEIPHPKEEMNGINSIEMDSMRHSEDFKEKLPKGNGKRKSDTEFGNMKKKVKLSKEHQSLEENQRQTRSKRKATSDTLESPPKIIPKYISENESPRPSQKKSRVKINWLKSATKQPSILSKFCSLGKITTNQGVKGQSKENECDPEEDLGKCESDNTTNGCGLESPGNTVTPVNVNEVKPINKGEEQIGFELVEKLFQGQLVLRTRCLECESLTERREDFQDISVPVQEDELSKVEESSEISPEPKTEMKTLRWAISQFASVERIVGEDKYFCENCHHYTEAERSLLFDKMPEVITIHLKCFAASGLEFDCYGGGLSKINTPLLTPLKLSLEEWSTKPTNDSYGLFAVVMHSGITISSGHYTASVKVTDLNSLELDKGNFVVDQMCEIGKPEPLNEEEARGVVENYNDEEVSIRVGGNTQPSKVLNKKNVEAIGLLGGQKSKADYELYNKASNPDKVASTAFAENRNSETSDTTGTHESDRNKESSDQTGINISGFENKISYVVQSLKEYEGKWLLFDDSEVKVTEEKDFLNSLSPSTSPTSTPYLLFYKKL
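1 nM enzyme complex + cpd, 15 min RT; start with Ub-Rho 150nM final; kinetic fluorescence ex 480/em 540, 6 reads q60 s. Buffer 50mM HEPES pH 7.8, 0.5mM EDTA, 0.1 mg/ml BSA, 1mM TCEP, 0.01% Tween-20.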
FBPA coupling cs – qHTS Assay for Inhibitors of Fructose-1,6-bisphosphate Aldolase from Giardia Lamblia: Coupling assay counterscreen | hit rate 0.67% among 290,000 | activity change, negative = inhibition, % at 58.2 µM, hits read low | coupling enzyme system counterscreen, AmpLite Red fluorescence; in the data active = activity change below about -30%
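First, compound is pin-transferred into glyceraldehyde-3-phosphate coupling-enzyme reagent at 57.5 uM final and held 10 min at RT. Next, substrate, coupling system and AmpLite Red are added. After 20 min RT, fluorescence (525/598 nm) is read.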
The depositor's hits bear a star; ? = inconclusive; / = no result shown; [ ] = another dose, or the depositor's remark. Unless noted, calls follow the shape of the dose curve; as a rule, active = well fitted curve in the direction sought with a large enough effect; inconclusive = small, poorly fitted or top-dose-only effect, or another doubt; inactive = no such curve, though single readings can be large; an effect the other way counts as inactive or inconclusive. % is scaled to controls: 0 for no effect and ±100 for the full control effect.

SMILES	Tau fibril ThT	Tau fluor counter	Tau FP inhib	USP1-UAF1 inh	FBPA coupling cs
Cc1ccc(N/N=C/c2c(C)c(C#N)c(=O)n(C)c2O)cc1C	10.5%	2.4%	9.3%	-13.2%	-58.1*
COc1cc(/C=C2\C(=O)NN(c3ccccc3)C2=O)cc([N+](=O)[O-])c1O	11.2µM*	-29.8%	-5.9%	-21.0%	-2.4
CN1C(=O)/C(=C/c2cc(N=Nc3ccccc3)ccc2O)SC1=S	4.47µM*	6.31µM*[quencher]	?	?	-0.1
COc1ccc2c(c1)-c1nc(NC(=O)c3ccc(Cl)cc3)sc1CC2	-4.4%	-15.9%	-15.7%	-14.7%	/
Oc1ccc(-c2csc(Nc3ccccn3)n2)cc1O	/	/	/	-8.5%	0.4
COc1ccccc1Nc1ncc(C(=O)N2CCC(C(N)=O)CC2)c2ccccc12	-4.5%	-3.1%	4.6%	-7.1%	-34.2*
COc1ccc([N+](=O)[O-])c(C=CC(=O)c2ccccn2)c1	/	/	/	-14.9%	/
Cc1ccc(NC(=S)Nc2ccc3nc(-c4ccccn4)c(-c4ccccn4)nc3c2)cc1C	?	-28.7%	-13.6%	-25.8%	-53.1*
Cc1nc(NC(=O)CC(C)C)sc1-c1csc(Nc2ccc(Cl)cc2Cl)n1	?	22.4µM*[quencher]	8.8%	-13.0%	1.9
COc1cc(C(=S)N2CCCC2)ccc1O	3.7%	3.2%	-0.2%	-12.4%	1.0
CCCNS(=O)(=O)c1ccc2nc(NC(=O)c3ccc(F)cc3)sc2c1	28.2µM*	-25.6%	?	-1.8%	/
O=C(N/N=C1/C(=O)c2cccc3cccc1c23)c1ccc(Cl)cc1	4.47µM*	-19.2%	9.1%	?	-0.2
O=C(CN1c2ccccc2Sc2ccccc21)NNC(=S)Nc1ccc(Cl)cc1Cl	?	10µM*[quencher]	14.8%	-14.4%	2.3
COc1ccc(/C=C/C(=O)c2ccccc2O)cc1	?	-13.0%[11.6 µM]	7.6%[11.6 µM]	-18.8%	1.0
Nc1nc(N)c(N=Nc2ccccc2)c(=O)[nH]1	/	/	/	-4.6%	/
NC(Cc1ccc(O)c(O)c1)C(=O)O (centres undefined)	11.2µM*	17.8µM*[quencher]	25.1µM*	/	-30.4*
NC(C(=O)NC1C(=O)N2C(C(=O)O)=C(Cl)CSC12)c1ccccc1 (centres undefined)	14.1µM*	-19.9%	?	/	-0.6
CC(C)NC(=O)c1ccc(-n2c(-c3ccccc3)cc3c2CCCCC3)cc1	8.7%	?	12.6µM*	-1.8%	/
COc1ccc(Br)cc1/C=N/Nc1cccc(C(=O)O)c1	?	-24.9%	0.5%	0.2%	6.2
CC1=NN(c2ccccc2)C(=O)/C1=C\c1cn(C)c2ccccc12	7.08µM*	?	?	-12.1%	-17.1
CCOc1ccccc1NC(=O)CCCc1nc(-c2ccccc2Cl)no1	-15.6%	-21.8%	-11.6%	-1.1%	/
CCCNC(=O)c1ccc(CN2CCOCC2)cc1	4.6%	10.8%	8.6%	-13.9%	-2.6
N#C[C@@H]1[C@@H]2C(=O)N(c3ccc4c(c3)OCCO4)C(=O)[C@@H]2C2c3ccccc3C=CN21 (some centres undefined)	?	-17.6%	2.6%	/	-33.8*
Cn1c(=O)n(C)c2cc(N3CCCCC3)c(NC(=O)Nc3ccc(Br)cc3)cc21	-8.5%	-29.5%	6.6%	-6.0%	/
Oc1ccc(/C=C/c2nc(-c3ccccc3O)n(-c3ccccc3)n2)c(O)c1	?	5.62µM*[quencher]	?	20.7%	/
SMILES	Tau fibril ThT	Tau fluor counter	Tau FP inhib	USP1-UAF1 inh	FBPA coupling cs
CC1=Nc2ccccc2/C1=C\c1nc(-c2ccc(F)cc2)oc1O	7.08µM*	10µM*[quencher]	?	28.2µM*	-1.1
CC(C)Nc1ccc(Nc2ccnc3cc4ccccc4cc23)cc1	5.01µM*	17.8µM*[quencher]	-2.9%	-4.6%	-2.5
COc1ccc2[nH]c(=O)c(CN(CCc3ccccc3)Cc3nnnn3CC3CCCO3)cc2c1 (centres undefined)	?	-11.0%	-5.7%	?	-40.2*
Cn1c(N)c(C(=O)COC(=O)CC(NC(=O)c2ccccc2Cl)c2ccccc2)c(=O)n(C)c1=O (centres undefined)	-4.9%	-4.0%	-2.9%	-1.3%	1.0
Oc1ccccc1C(Nc1nccs1)c1ccc2cccnc2c1O (centres undefined)	20µM*	?	-3.1%	-0.7%	0.3
O=S(=O)(c1ccccc1)N1CCC2(CCCN(Cc3nccs3)C2)CC1	/	/	/	/	1.7
Cc1ccc(C2C(/C=C3/SC(=S)NC3=O)=C(c3cccs3)Oc3ccccc32)cc1 (centres undefined)	12.6µM*	?	-6.3%	?	4.5
COc1ccc(/C=C/C(=O)c2ccc(OC)cc2OC)c(OC)c1	?	-19.2%	5.2%	16.0%	-2.5
Nc1ccc(N2CCOCC2)c2nonc12	14.1µM*	?	?	17.8µM*	-48.3*
CCCc1nc2c(=O)n(C)c(=O)nc-2n(C)n1	14.1µM*	-6.7%	?	0.1µM*	-74.1*
O=C(CSc1nnc(SCc2cccc3ccccc23)s1)N/N=C/c1c[nH]c2ccccc12	-14.6%	3.55µM*[quencher]	14.3%	-21.3%	-6.0
Cc1ccsc1/C=C1\Oc2cc(O)ccc2C1=O	/	/	/	0.3%	/
CC(C)C1Cc2c(sc(NC(=S)NC(=O)c3ccccc3)c2C#N)CO1 (centres undefined)	-10.9%	-2.6%	9.4%	-19.3%	-2.1
COc1cccc(-c2nc(SCC(=O)Nc3ccc4c(c3)OCO4)c(-c3ccccc3)[nH]2)c1	?	7.94µM*[quencher]	-5.6%	?	/
CN(/N=C/c1ccc(O)cc1O)c1ncc(C(F)(F)F)cc1Cl	?	17.8µM*[quencher]	16.5%	-30.5%	1.9
COc1ccc(-c2csc(Nc3ncccc3C)n2)cc1OC	10µM*	?	11.9%	-14.2%	0.2
COc1ccc(CNC(=O)c2sc3nc4c(c(C(F)(F)F)c3c2N)CCC4)cc1OC	-5.8%	-10.9%	9.4%	-7.9%	-0.3
CN1C(=O)C(N=Nc2ccccc2C(=O)O)N(C)C1=S (centres undefined)	4.47µM*	1.2%	-6.4%	?	1.2
CCCN(CCC)CCCNC(=O)C1CCCN(S(=O)(=O)c2cccc3nsnc23)C1 (centres undefined)	3.1%	2.6%	-6.0%	?	/
COc1ccc(/C(N)=N/OC(=O)c2ccco2)cc1	-3.0%	2.7%	-6.7%	?	-0.6
CC/C(=N\Nc1ccccc1[N+](=O)[O-])c1ccc(O)cc1	1.78µM*	4.47µM*[quencher]	-10.9%	-28.8%	0.1
CC1=C(c2ccc(C)c(C)c2)S(=O)(=O)N=C1N1CCN(c2cccc(C)c2)C(C)C1 (centres undefined)	-3.4%	0.8%	0.0%	-1.0%	/

Source: PubChem (National Center for Advancing Translational Sciences (NCATS))
